Results as given in PubChem BioAssay AID1159580 (chemical genetic matrix, 2015).
Where “and” joins values, the source holds several entries; their conditions need not be identical. Equal values may be shown once. The whole screen tested about 5,500 compounds, of which about 2,000 (36%) were called active. Roughly 18% stayed inconclusive and do not appear here. No stated cut-off is given here; in the data, active means normalized growth mostly below about 0.91 (no sharp cut-off); inconclusive means no clear call, values can overlap the other calls; inactive means mostly above about 0.92. Some of the results follow.

Assay: chemical genetic growth profiling, strain panel (AID 1159580);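 further: tested at 20 µM; growth read once vehicle control cultures reached saturation at 30 °C; 1 = growth at the plate median or of vehicle wells; lower values mean less growth of the strain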
Settings: S. cerevisiae deletion strains, growth OD

Measured: normalized growth

O=c1ccc2ccccc2o1
inactive: locus YAL013W, strain DEP1, hits give low values 1.02 | locus YAL021C, strain ccr4, hits give low values 1.01 | locus YAL026C, strain drs2, hits give low values 0.993 | locus YAL030W, strain snc1, hits give low values 0.99 | locus YBL061C, strain skt5, hits give low values 0.988 | locus YBR009C, strain hhf1, hits give low values 0.939 | locus YBR021W, strain FUR4, hits give low values 1 | locus YBR023C, strain chs3, hits give low values 0.996 | locus YBR171W, strain sec66, hits give low values 0.974 | locus YBR229C, strain ROT2, hits give low values 1.02 | locus YBR231C, strain swc5, hits give low values 0.964 | locus YBR279W, strain paf1, hits give low values 0.999 | locus YCL011C, strain gbp2, hits give low values 0.993 | locus YCL016C, strain dcc1, hits give low values 1.03 | locus YCL029C, strain bik1, hits give low values 0.992 | locus YCL069W, strain vba3, hits give low values 0.98 | locus YCR088W, strain abp1, hits give low values 0.982 | locus YDL005C, strain med2, hits give low values 0.976 | locus YDL035C, strain GPR1, hits give low values 1.01 | locus YDL040C, strain nat1, hits give low values 0.984 | locus YDL074C, strain BRE1, hits give low values 1.01 | locus YDL101C, strain DUN1, hits give low values 1.03 | locus YDL134C, strain PPH21, hits give low values 1.03 | locus YDL185W, strain tfp1, hits give low values 0.982 | locus YDL192W, strain arf1, hits give low values 0.988 | locus YDR001C, strain nth1, hits give low values 0.978 | locus YDR069C, strain doa4, hits give low values 0.987 | locus YDR101C, strain arx1, hits give low values 0.968 | locus YDR137W, strain rgp1, hits give low values 0.968 | locus YDR150W, strain NUM1, hits give low values 1 | locus YDR159W, strain sac3, hits give low values 0.945 | locus YDR162C, strain NBP2, hits give low values 1.04 | locus YDR195W, strain ref2 0.991 | locus YDR297W, strain sur2, hits give low values 0.973 | locus YDR318W, strain mcm21, hits give low values 1.01 | locus YDR334W, strain swr1, hits give low values 0.926 | locus YDR335W, strain msn5, hits give low values 0.985 | locus YDR388W, hits give low values 0.988 | locus YDR392W, strain spt3, hits give low values 0.956 | locus YDR502C, strain sam2, hits give low values 0.963 | locus YEL003W, strain gim4, hits give low values 0.957 | locus YEL037C, strain rad23, hits give low values 0.977 | locus YEL061C, strain CIN8 (second series), hits give low values 0.954 | locus YEL061C, strain CIN8, hits give low values 1.01 | locus YER015W, strain faa2, hits give low values 0.991 | locus YER016W, strain bim1, hits give low values 0.986 | locus YER110C, hits give low values 0.989 | locus YER111C, strain swi4, hits give low values 0.982 | locus YER155C, strain BEM2 (second series), hits give low values 0.937 | locus YER155C, strain BEM2, hits give low values 1.02 | locus YER167W, strain BCK2, hits give low values 1.02 | locus YFR010W, strain ubp6, hits give low values 0.93 | locus YGL078C, strain dbp3, hits give low values 0.992 | locus YGL086W, strain mad1, hits give low values 0.981 | locus YGL167C, strain pmr1, hits give low values 0.972 | locus YGL173C, strain kem1, hits give low values 0.973 | locus YGL227W, strain vid30, hits give low values 0.969 | locus YGL240W, strain doc1, hits give low values 0.958 | locus YGL248W, strain PDE1, hits give low values 1.04 | locus YGL253W, strain hxk2, hits give low values 1.01 | locus YGR135W, strain pre9, hits give low values 0.988 | locus YGR252W, strain gcn5, hits give low values 1.02 | locus YHR013C, strain ard1, hits give low values 1.05 | locus YHR027C, strain rpn1, hits give low values 0.975 | locus YHR030C, strain SLT2, hits give low values 1.02 and 0.992 | locus YHR079C, strain IRE1 (second series), hits give low values 0.999 | locus YHR079C, strain IRE1, hits give low values 0.957 | locus YHR094C, strain hxt1, hits give low values 0.989 | locus YHR129C, strain ARP1, hits give low values 1.02 | locus YHR142W, strain chs7, hits give low values 1.03 | locus YHR200W, strain rpn10, hits give low values 0.978 | locus YIL066C, strain RNR3, hits give low values 1.02 | locus YIL073C, strain SPO22, hits give low values 0.985 | locus YIL125W, strain kgd1, hits give low values 1.01 | locus YIR030C, strain dcg1, hits give low values 0.992 | locus YJL092W, strain hpr5, hits give low values 0.996 | locus YJL095W, strain BCK1 (second series), hits give low values 0.978 | locus YJL095W, strain BCK1, hits give low values 1.06 and 0.982 | locus YJL115W, strain asf1, hits give low values 0.972 | locus YJL129C, strain trk1, hits give low values 0.985 | locus YJL134W, strain LCB3, hits give low values 1.01 | locus YJL154C, strain vps35, hits give low values 0.978 | locus YJL164C, strain tpk1, hits give low values 0.977 | locus YJL166W, strain qcr8, hits give low values 0.956 | locus YJL168C, strain set2, hits give low values 0.995 | locus YJL187C, strain SWE1 (second series), hits give low values 1.02 | locus YJL187C, strain SWE1, hits give low values 0.982 | locus YJR043C, strain POL32, hits give low values 1.02 | locus YJR066W, strain TOR1, hits give low values 0.945 | locus YKL009W, strain mrt4, hits give low values 1.12 | locus YKL068W, hits give low values 1.01 | locus YKL085W, strain MDH1 (second series), hits give low values 1.01 | locus YKL085W, strain MDH1, hits give low values 1.01 | locus YKL160W, strain elf1, hits give low values 1.02 | locus YKL190W, strain CNB1, hits give low values 1.02 | locus YKR001C, strain vps1, hits give low values 0.979 | locus YKR026C, strain gcn3, hits give low values 0.972 | locus YKR091W, strain srl3, hits give low values 0.983 | locus YLL001W, strain dnm1, hits give low values 0.981 | locus YLL026W, hits give low values 0.99 | locus YLL041C, strain sdh2, hits give low values 0.998 | locus YLR027C, strain aat2, hits give low values 0.993 | locus YLR039C, strain RIC1, hits give low values 1.03 | locus YLR058C, strain SHM2, hits give low values 1.03 | locus YLR102C, strain apc9, hits give low values 0.987 | locus YLR113W, strain HOG1, hits give low values 0.999 | locus YLR221C, strain rsa3, hits give low values 0.952 | locus YLR258W, strain gsy2, hits give low values 1.01 | locus YLR262C, strain YPT6 (second series), hits give low values 0.965 | locus YLR262C, strain YPT6, hits give low values 1.03 | locus YLR268W, strain sec22, hits give low values 0.961 | locus YLR320W, strain mms22, hits give low values 0.951 | locus YLR330W, strain CHS5, hits give low values 1.03 | locus YLR342W, strain FKS1 (second series), hits give low values 1.01 | locus YLR342W, strain FKS1, hits give low values 1 | locus YLR357W, strain rsc2, hits give low values 1.04 | locus YLR370C, strain arc18, hits give low values 1 | locus YLR371W, strain rom2, hits give low values 0.976 | locus YLR384C, strain iki3, hits give low values 0.992 | locus YLR418C, strain cdc73, hits give low values 1.03 | locus YML016C, strain PPZ1, hits give low values 1.02 | locus YML032C, strain rad52, hits give low values 0.999 | locus YML120C, strain ndi1, hits give low values 0.95 | locus YML124C, strain tub3, hits give low values 0.994 | locus YMR058W, strain fet3, hits give low values 0.983 | locus YMR078C, strain ctf18, hits give low values 0.989 | locus YMR125W, strain sto1, hits give low values 0.998 | locus YMR129W, hits give low values 0.989 | locus YMR205C, strain PFK2, hits give low values 0.955 | locus YMR223W, strain ubp8, hits give low values 1.04 | locus YMR231W, strain pep5, hits give low values 0.971 | locus YMR307W, strain GAS1, hits give low values 1.06 | locus YNL067W, strain RPL9B, hits give low values 1.02 | locus YNL071W, strain lat1, hits give low values 0.958 | locus YNL183C, strain NPR1, hits give low values 0.949 | locus YNL209W, strain ssb2, hits give low values 0.978 | locus YNL233W, strain BNI4, hits give low values 1.02 | locus YNL248C, strain rpa49, hits give low values 0.995 | locus YNL250W, strain rad50, hits give low values 1.01 | locus YNL271C, strain bni1, hits give low values 0.993 | locus YNL298W, strain CLA4, hits give low values 0.993 | locus YNL307C, strain MCK1, hits give low values 0.997 | locus YNL322C, strain KRE1 (second series), hits give low values 0.98 | locus YNL322C, strain KRE1, hits give low values 1.02 | locus YNR049C, strain mso1, hits give low values 0.993 | locus YNR052C, strain pop2, hits give low values 1.01 | locus YOL012C, strain htz1 1.37 | locus YOL147C, strain pex11, hits give low values 0.99 | locus YOR001W, strain rrp6, hits give low values 0.935 | locus YOR061W, strain CKA2, hits give low values 1.02 | locus YOR069W, strain VPS5, hits give low values 1.01 | locus YOR070C, strain gyp1, hits give low values 0.994 | locus YOR080W, strain dia2, hits give low values 0.981 | locus YOR083W, strain WHI5, hits give low values 0.972 | locus YOR106W, strain vam3, hits give low values 0.998 | locus YOR136W, strain idh2, hits give low values 0.982 | locus YOR144C, strain elg1, hits give low values 0.99 | locus YOR184W, strain ser1, hits give low values 0.985 | locus YOR231W, strain MKK1, hits give low values 0.988 | locus YOR265W, strain rbl2, hits give low values 0.987 | locus YOR270C, strain vph1, hits give low values 0.981 | locus YOR290C, strain snf2, hits give low values 1.01 | locus YOR316C, strain cot1, hits give low values 1 | locus YPL051W, strain arl3, hits give low values 1.03 | locus YPL055C, strain LGE1, hits give low values 1.02 | locus YPL078C, strain atp4, hits give low values 1.03 | locus YPL106C, strain sse1, hits give low values 0.988 | locus YPL240C, strain hsp82, hits give low values 0.983 | locus YPL256C, strain CLN2, hits give low values 1 | locus YPR119W, strain clb2, hits give low values 0.992 | locus YPR141C, strain kar3, hits give low values 0.999 | locus YPR163C, strain tif3, hits give low values 1 | locus YPR167C, strain met16, hits give low values 1.03 | strain wtn01, hits give low values 0.962
